# Shown are actives, neighbours in structure and some others; about 0.74% of the full set was active somewhere.
# TCR act: activators of T cell receptors; 330,000 tested, under 10 active; AID 504894; primary human leukocytes, anti-CD3, IL-2 HTRF, 48 h; Potency, µM (series often up to 9.22 µM), inactives show at the top dose activation of IL-2 secretion, usual class: activators; active = well fitted activation curve with a large enough effect; inconclusive = small, poorly fitted or top-dose-only effect, or another doubt; inactive = no such curve, though single readings can be large or run the other way; note: % of control where 0% means no effect
#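 48 hr co-incubation of compounds, a-CD3 beads and primary human leukocytes; IL-2 quantified homogeneously by HTRF with anti-IL-2 K and d2 conjugates.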
# TSHR antag: blocks TSH signaling through the human TSH receptor | P16473 | TSHR-expressing cells, TSH-stimulated cAMP HTRF, 2 h; active compounds read low | activity change, negative = inhibition, % at 11.5 µM | 0.2% of 330,000 active;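 active = activity change below a set negative limit, meaning inhibition stronger than a set level, cut at about -70% in these data; inconclusive = activity change between two set negative limits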; note: % is set by controls: 0 for no effect and ±100 for the full control effect
# Target sequence (P16473 whole entry, looked up): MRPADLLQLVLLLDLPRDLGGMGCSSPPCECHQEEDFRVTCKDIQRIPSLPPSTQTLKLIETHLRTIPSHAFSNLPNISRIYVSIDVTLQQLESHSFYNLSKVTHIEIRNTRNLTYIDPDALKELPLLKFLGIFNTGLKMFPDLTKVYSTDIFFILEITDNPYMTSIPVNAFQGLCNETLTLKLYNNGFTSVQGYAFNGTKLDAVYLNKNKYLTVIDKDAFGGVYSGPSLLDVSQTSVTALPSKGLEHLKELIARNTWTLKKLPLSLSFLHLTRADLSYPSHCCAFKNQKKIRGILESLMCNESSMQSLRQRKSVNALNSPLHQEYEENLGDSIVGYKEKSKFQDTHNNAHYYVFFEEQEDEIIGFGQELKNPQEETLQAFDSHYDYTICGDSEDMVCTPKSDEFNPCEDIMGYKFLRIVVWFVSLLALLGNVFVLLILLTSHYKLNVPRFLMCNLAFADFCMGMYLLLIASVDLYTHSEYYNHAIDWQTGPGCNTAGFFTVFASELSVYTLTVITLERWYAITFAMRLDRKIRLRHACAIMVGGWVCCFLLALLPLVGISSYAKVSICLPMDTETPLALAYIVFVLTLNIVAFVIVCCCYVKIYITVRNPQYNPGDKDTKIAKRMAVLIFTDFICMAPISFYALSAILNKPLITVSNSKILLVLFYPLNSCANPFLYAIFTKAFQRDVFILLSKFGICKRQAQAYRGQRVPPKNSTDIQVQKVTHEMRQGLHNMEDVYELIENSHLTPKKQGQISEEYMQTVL
#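 Competitive HTRF cAMP read-out (cryptate anti-cAMP antibody, cAMP-d2; 30 min, room temperature) in freshly harvested TSHR cells. Compounds added before TSH at EC80 (4nM final), followed by 2 hours' incubation at 37 deg C.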
# CCT chaperon mod: cytosolic chaperonin activity modulation. purified chaperonin ATPase assay, HTRF ADP detection, 30 min. activity change, % (no concentration beside the values), hits read low. 0.3% of 360,000 active. AID 651819; in the data active = activity change below about -30%; note: % is set by controls: 0 for no effect and ±100 for the full control effect
#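 First, chaperonin was dispensed at 40 nM or 20 nM final depending on batch activity. Next, compounds were pinned at 76 uM and ATP added at 10 uM. After 30 min at 37 °C, ADP detection reagents ran 30 min at ambient temperature.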
# Akt phos inh: inhibitors of Akt phosphorylation. Neuro2A IGF-stimulated pAkt S473 HTRF, 20 min; active compounds read low. activity change, % for hits at 50 µM. 0.32% of 360,000 active. AID 651550; in the data active = activity change below about -80%; inconclusive = mostly about -51% to -80%; note: % is set by controls: 0 for no effect and ±100 for the full control effect
#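 Single-point screen (50 µM final compound) in Neuro2A cells stimulated 20 min with 6 nM IGF at 37 deg C. After lysis, Ser473-phosphorylated Akt read by HTRF (ex 330 nm, em 615/665 nm) as the 665/615 ratio.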
# The depositor's hits bear a star; i = inactive; ? = inconclusive; · = no result given; [ ] = dose if it differs, or a comment.
SMILES,TCR act,TSHR antag,CCT chaperon mod,Akt phos inh
O=C1NC(c2cccs2)Nc2sc3c(c21)CCCC3 (stereo not given),3.4%,-1.6,-93.8*,i
COCCCn1c(=O)c2sccc2n(Cc2cccc(C)c2)c1=O,1.0%,-130.8*,-0.6,i
COc1ccccc1NC(=O)CSC1=NC(=O)C(NC(C)=O)C(=O)N1 (stereo not given),-10.8%,1.8,-6.9,i
Cc1c(NC(=O)Nc2ccccc2Cl)c(=O)n(-c2ccccc2)n1C,-2.8%,-79.8*,-0.6,i
O=C(c1ccncc1)N(c1ccc2oc3c(c2c1)CCCC3)S(=O)(=O)c1cccc([N+](=O)[O-])c1,-1.2%[46.1 µM],8.8,1.9,i
COC(=O)c1c(NC(=O)c2cccs2)sc2c1CCC(C)C2 (stereo not given),3.1%,-6.3,0.7,-101.4%*
O=C1N=C(N2CCOCC2)S/C1=C\c1ccccc1OS(=O)(=O)c1ccccc1,-4.3%,-10.6,-4.2,i
COc1cc(CCC(=O)NCc2ccc(F)cc2)cc(OC)c1OC,-11.9%,-9.3,-0.9,i
Cc1ccc(C)c(CNS(=O)(=O)c2ccc3c(c2)C(C)(C)C(=O)N3C)c1,1.1%,3.8,-34.2*,i
Cc1nc(SCC(=O)Nc2ccccc2)c2oc3ccccc3c2n1,4.2%,-18.1,-8.3,-115.5%*
C[C@H](CO)N1C[C@H](C)[C@@H](CN(C)C(=O)Nc2ccccc2)Oc2ccc(NC(=O)Nc3ccccc3)cc2C1=O,-0.1%,13.6,-43.6*,i
COc1ccc(-c2csc(NC(=O)CSc3nc(SC)ns3)n2)cc1,2.7%[46.1 µM],-74.0*,-5.9,i
O=C(CNC(=S)N(Cc1ccccc1)Cc1cccnc1)NC1CCCC1,-0.3%[46.1 µM],1.0,0.9,i
CC(=O)Nc1ccc(S(=O)(=O)N2CCN(Cc3csc(C)n3)CC2)cc1,3.9%,1.2,-0.1,i
CCc1nc2ccccc2c(=O)n1/N=C/c1ccc(Cl)cc1,8.2%,·,-32.7*,i
Cc1ccc(S(=O)(=O)N2CCOC23CCN(C(=O)C(=O)NCCC(C)C)CC3)cc1,-5.1%,7.6,-1.1,i
Cc1ccc2c(CC(=O)Nc3cccc(S(=O)(=O)N4CCOCC4)c3)coc2c1,0.4%,-8.3,-0.4,i
CC(C)CSC1=NSC2=NC(=O)/C(=C\c3coc4ccccc4c3=O)C(=N)N12,1.5%,-25.0,1.4,i
COc1ccc(/C(N)=N/O)cc1O,2.6%[46.1 µM],20.3,-30.2*,i
Cc1cc(C)nc(NC(=O)Cc2ccc([N+](=O)[O-])cc2)c1,-2.6%[46.1 µM],1.3,-33.8*,i
O=C(NCC1CCCO1)c1cc(Br)c(Br)s1 (stereo not given),8.9%,-3.1,0.0,i
c1ccc(-c2nc(NCc3cccs3)c3ccccc3n2)cc1,4.4%,2.5,-47.9*,i
C[C@@H]1CN([C@@H](C)CO)S(=O)(=O)c2ccc(Br)cc2O[C@H]1CN(C)C(=O)Nc1ccc2c(c1)OCO2,·,·,-3.2,i
COc1ccc([N+](=O)[O-])cc1NC(=O)C1(c2ccc(OC)c(OC)c2)CCOCC1,1.4%,-9.7,-93.5*,i
COP(=O)(OC)C(NC(=O)Nc1ccccc1)c1ccccc1 (stereo not given),6.7%,-10.2,-0.3,i
SMILES,TCR act,TSHR antag,CCT chaperon mod,Akt phos inh
Cc1ccc(S(=O)(=O)N(C)C)cc1NC(=O)C1CCCCN1S(=O)(=O)c1ccccc1 (stereo not given),-1.5%,-14.2,1.7,i
COc1ccc(Cc2noc(CN(C)CC3(N4CCOCC4)CCCCC3)n2)cc1OC,-5.3%,1.9,-2.0,i
COc1ccc(C(=O)COC(=O)c2cccs2)cc1,1.5%,·,-0.9,i
COc1ccc([C@H]2CC(=O)C=C(c3cc4ccccc4c4ccccc34)C2)cc1,-3.0%,5.9,-1.5,i
Cc1ccc(C(=O)O)cc1N1C(=O)c2cccc3c([N+](=O)[O-])ccc(c23)C1=O,-8.5%,-73.4*,-0.4,i
Cc1ccc(OCCCC(=O)NCc2ccco2)cc1,-3.4%,-11.1,-2.1,i
C[C@@H]1CCCCO[C@@H](CN(C)Cc2ccncc2)[C@@H](C)CN([C@H](C)CO)C(=O)c2cc(NC(=O)c3ccccc3)ccc2O1,·,·,-33.6*,i
COc1ccc(-c2nc(NC(=O)Cn3cnnn3)sc2C)cc1,-63.3%,2.5,0.8,i
Cc1nc(SCC(=O)Nc2ccc(F)cc2)c2oc3ccccc3c2n1,2.1%,3.4,0.2,-90.0%*
O=C(NC(Nc1nc2ccc([N+](=O)[O-])cc2s1)(C(F)(F)F)C(F)(F)F)c1ccccc1Cl,4.8%,-83.2*,0.0,i
CCSc1nnc(NC(=O)c2cc3c(s2)CCCC3)s1,·,21.3,-4.0,-81.0%*
OCCNCCOc1ccccc1-c1ccccc1,-6.2%,4.5,-0.1,i
COCCN(C(=O)c1ccco1)C(C(=O)NC1CCCC1)c1cccs1 (stereo not given),-4.6%[46.1 µM],-1.4,-1.8,-91.6%*
CS(=O)(=O)N1CCN(c2ccccc2NC(=O)Cc2ccc(Cl)cc2)CC1,-0.1%,1.2,-32.3*,i
O=C(NCc1ccccn1)Nc1cccc(Cl)c1,0.2%,3.2,-42.5*,i
CCOC(=O)CN(C(=O)CNC(=O)c1ccco1)C(C(=O)NC1CCCCC1)c1cccs1 (stereo not given),5.0%[46.1 µM],12.7,-2.7,i
Cc1ccc(CN2C(=O)CSCC2(C)C(=O)Nc2c(C)cccc2C)cc1 (stereo not given),·,·,·,i
O=C(Cn1ncc(Cl)c(Cl)c1=O)N1CCN(S(=O)(=O)c2ccc3ccccc3c2)CC1,4.9%[46.1 µM],-78.9*,1.2,i
CC(c1ccco1)N(C(=O)c1cccc(S(=O)(=O)N(C)C)c1)c1ccccn1 (stereo not given),1.4%,7.3,-51.0*,i
COc1ccc(NC(=O)/C(N=Nc2cc(S(=O)(=O)Nc3ccc(OC)cc3)ccc2OC)=C(\C)O)cc1,-19.1%,0.6,0.1,i
Cc1ccc(NC(=O)C2CCN(C(=O)c3cccs3)CC2)c(C)c1,8.3%,16.9,3.0,i
Cc1ccc(C(=O)Nc2ccc(OCc3ccccc3)cc2)cc1[N+](=O)[O-],·,-7.0,-2.0,i
CC1CCN(C(=O)C2CCC(=O)N(Cc3ccc(Cl)cc3)C2)CC1 (stereo not given),-3.1%,2.6,0.8,i
O=[N+]([O-])c1ccc(-c2cnc3ccccc3n2)cc1,3.8%,-9.2,-37.8*,i
O=C(CSc1ccc(F)cc1)Nc1ccc(C2SCCS2)cc1,6.0%,-4.4,-2.1,i
SMILES,TCR act,TSHR antag,CCT chaperon mod,Akt phos inh
O=C(CSc1nc2cc(Cl)ccc2o1)N1CCOCC1,6.5%,6.1,-30.7*,i
Clc1ccccc1-c1nnc(-c2cccnc2)o1,·,-2.9,-39.7*,i
COc1ccc(OC)c(NC(=O)NNC(=O)c2cc3occc3[nH]2)c1,-7.6%,-2.8,-68.3*,·
CC(=O)N1CCN(c2c(F)c(F)c(C(F)(F)F)c(F)c2F)CC1,2.9%,4.4,-38.0*,i
COc1cc(CCC(=O)NCc2ccc(S(N)(=O)=O)cc2)cc(OC)c1OC,4.1%,-21.2,-93.6*,i
COc1cccc(NC(=O)CN(C)C(=O)c2c(C)noc2C)c1,0.6%,-3.9,-1.7,i
Cc1ccc(C2=Nc3ccccc3N=C(c3ccco3)C2)c(O)c1,-2.9%,-8.4,-2.1,-124.8%*

# Screens (PubChem)
